Rows were chosen to be rich in hits. Some 2.3% of all compounds tested hit in one or more screens of this group.
TDP-43 yeast inh: inhibitors of TDP-43 toxicity in yeast. TDP-43 expressing yeast growth rescue, BacTiter-Glo, 24 h. Potency, µM (top dose mostly 46.1 µM), usual class: activators. 410,000 compounds, 1.8% hits. AID 652104; note: nearly all actives have a fitted effect of over 50% in size
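Luminescence from BacTiter-Glo reports growth of TDP-43-expressing yeast after 24 hr at 30 deg C with compound. Cells were raffinose-pregrown to mid-log, then seeded in galactose medium at OD600=0.02.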
pAkt inh: Akt phosphorylation inhibition | 360,000 compounds, 0.32% hits | activity change, % for hits at 50 µM | AID 651550 | Neuro2A IGF-stimulated pAkt S473 HTRF, 20 min; hits give low values; in the data active = activity change below about -80%; inconclusive = mostly about -51% to -80%
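Single-point screen (50 µM final compound) in Neuro2A cells stimulated 20 min with 6 nM IGF at 37 deg C. After lysis, Ser473-phosphorylated Akt read by HTRF (ex 330 nm, em 615/665 nm) as the 665/615 ratio.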
Abeta rescue: A-beta toxicity reversal in yeast | yeast expressing A-beta42, growth rescue, OD600, 48 h; response scale: 0% DMSO, 100% iron-clioquinol control | Potency, µM (series often up to 46.1 µM), most hits filed as activators | 410,000 compounds, 0.063% hits | AID 1347071; note: nearly all actives have a fitted effect of over 55% in size
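Yeast A-beta toxicity model in growth medium with pinned compounds, 48 h at 30 C; growth read as absorbance at 600 nm. Normalized to FeCl3/clioquinol equimolar mix (positive) and DMSO (negative).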
aSyn rescue: rescues yeast growth from alpha-synuclein toxicity | Yeast expressing alpha-synuclein, growth rescue, BacTiter-Glo, 24 h | Potency, µM (doses to about 46.1 µM), hits mostly activators | 370,000 compounds, 0.14% hits; note: nearly all actives have a fitted effect of over 65% in size
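Galactose-induced alpha-syn yeast (OD600=0.02, raffinose-pregrown) + pinned cpd, 24 hr, 30 deg C; growth by BacTiter-Glo luminescence. Growth restoration scores as activation.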
FUS suppressor: rescues growth of FUS-expressing yeast | S. cerevisiae FUS-expressing, growth rescue, OD600, 24 h | Potency, µM (series often up to 76.6 µM), hits mostly activators | 390,000 compounds, 0.24% hits; note: nearly all actives have a fitted effect of over 55% in size
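Absorbance at 600 nm, taken 24hr after compound addition, measured rescue of FUS-yeast growth at 30C. Induction used 2% galactose with seeding at OD 0.005. Controls: CP55940 from 92uM final, DMSO only.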
Of the large screens only hits and unclear results are named; the others gave an inactive call. Unless noted, calls come from the whole dose curve; as a rule, active = well fitted curve in the direction sought with a large enough effect; inconclusive = small, poorly fitted or top-dose-only effect, or another doubt; inactive = no such curve, though single readings can be large; an effect the other way counts as inactive or inconclusive.

CCCOC(=O)c1c(N)n(Cc2cccs2)c2nc3ccccc3nc12	pAkt inh -115%
COC(=O)C1=C(c2ccc(S(C)(=O)=O)cc2)C[C@@H]2CC[C@H]1N2C(=O)NCc1ccc(F)cc1	none
Cc1cccc(NC(=O)COC(=O)c2cc(C)n(C3CC3)c2C)c1	TDP-43 yeast inh 35µM
C[C@]12CC[C@H](O)CC1=CC[C@@H]1[C@@H]2CC[C@]2(C)C(=O)CC[C@@H]12	TDP-43 yeast inh 15.8µM, aSyn rescue inconclusive
O=C1NCCOC(=O)[C@@H](Cc2ccc(F)cc2)CC/C=C/C[C@H]1CC(=O)N(CCO)Cc1ccccc1	aSyn rescue inconclusive
NCC(CC(=O)O)c1ccc(Cl)cc1 (configuration not stated)	pAkt inh -108.5%
C#CCCC[C@@H]1OC(=O)CNC(=O)C([C@@H](C)CC)NC(=O)[C@@H]2CCCN2C(=O)C([C@@H](C)CC)OC(=O)[C@H](Cc2ccccc2)N(C)C(=O)[C@H](C(C)C)NC(=O)C1(C)C (some centres not stated)	FUS suppressor 7.9µM
O=C(C[C@H]1C=C[C@H](NC(=O)Nc2ccccc2F)[C@@H](CO)O1)NCc1ccc(-c2ccccc2)cc1	aSyn rescue inconclusive
Cc1ccccc1C(=O)NNC(=S)NC(=O)COc1ccccc1	aSyn rescue 3.2µM
COC(=O)C1=C(c2ccccc2OCc2ccccc2)C[C@@H]2CC[C@H]1N2C(=O)NCc1ccc(Cl)cc1	TDP-43 yeast inh inconclusive, FUS suppressor 32µM
COC(=O)C1=C(c2ccccc2OCc2ccccc2)C[C@@H]2CC[C@H]1N2C(=O)NCc1ccc(N(C)C)cc1	none
COc1ccc(S(=O)(=O)N(C)C[C@H]2OCCCC[C@@H](C)Oc3ccc(N(C)C)cc3C(=O)N([C@H](C)CO)C[C@@H]2C)cc1	none
Cc1ccc(S(=O)(=O)Nc2ccc3ncccc3c2[N+](=O)[O-])cc1	TDP-43 yeast inh 3.5µM (no result: FUS suppressor)
CCn1nc(-c2cccs2)nc2c(=O)n(C)c(=O)nc1-2	none
CCCCCCCCN1C(=O)[C@H](CC(=O)N2CCCCC2)C[C@@]2(C(=O)OCC)CCCC=C12	aSyn rescue inconclusive, FUS suppressor inconclusive
O=C1NC(=O)C(=Cc2ccc(Oc3ccc([N+](=O)[O-])cc3)cc2)C(=O)N1	TDP-43 yeast inh 15.8µM
S=C(NCCc1ccccc1)N1Cc2ccc(Br)cc2-n2nncc2C1	TDP-43 yeast inh 25.1µM, Abeta rescue inconclusive, aSyn rescue inconclusive
S=C(NCCc1ccccc1)N1Cc2cc(Br)ccc2-n2nncc2C1	TDP-43 yeast inh 22.4µM, Abeta rescue inconclusive, aSyn rescue inconclusive
COc1cccc(CNC(=O)c2cc3c(-c4ccccc4F)nn(C)c3s2)c1	TDP-43 yeast inh inconclusive, FUS suppressor inconclusive (no result: pAkt inh, aSyn rescue)
CCOC(=O)C(O)(c1ccc(N(CC)S(=O)(=O)c2ccccc2)cc1)C(F)(F)F (configuration not stated)	none
Cc1c(C(=O)c2cccc3ccccc23)c2cccc3c2n1[C@H](CN1CCOCC1)CO3	TDP-43 yeast inh 25µM
COc1ccc(-c2ccc3c(c2)CN(C(=S)NCCc2ccccc2)Cc2cnnn2-3)cc1	TDP-43 yeast inh inconclusive, aSyn rescue 3.98µM
COC(=O)C1=C(c2ccc(OC(F)(F)F)cc2)C[C@@H]2CC[C@H]1N2C(=O)NCc1ccc(F)cc1	TDP-43 yeast inh 13µM
CCOc1ccc(-c2nc(CSCC(=O)NCCc3ccc(OCC)c(OCC)c3)c(C)o2)cc1	TDP-43 yeast inh inconclusive (no result: pAkt inh, aSyn rescue)
CCc1ccc(NC(=O)c2ccc(F)c(S(=O)(=O)N3CCC4(CC3)OCCO4)c2)cc1	TDP-43 yeast inh inconclusive (no result: pAkt inh, aSyn rescue)
CCC1(C)CC(C(N)=S)CCO1 (configuration not stated)	none
CCN(c1ccc(C(O)(C(=O)OC)C(F)(F)F)cc1)S(=O)(=O)c1ccccc1 (configuration not stated)	pAkt inh -125%
COC(=O)C1=C(c2ccc(F)cc2OCc2ccccc2)C[C@@H]2CC[C@H]1N2C(=O)NCc1ccc(Br)cc1	TDP-43 yeast inh 3.5µM, FUS suppressor inconclusive
OC1CCC(Nc2ccn3nc(-c4cccc(OCc5ccccc5)c4)cc3n2)CC1 (configuration not stated)	TDP-43 yeast inh 35µM, FUS suppressor inconclusive
C#CC1(O)C=CC2C3CCC4=CC(=O)CCC4C3CCC21CC (configuration not stated)	TDP-43 yeast inh 14.1µM
Cc1ccc(NC(=O)C2CCN(C(=O)c3cnn(-c4ccccc4)c3-n3cccc3)CC2)cc1Cl	TDP-43 yeast inh 35.5µM (no result: pAkt inh, aSyn rescue)

Compound activity: PubChem, National Center for Advancing Translational Sciences (NCATS)
